ATG4B inh: blocks human ATG4B protease cleavage of LC3 substrate | Q9Y4P1 | 0.51% of 340,000 active | AID 504462 | inhibition, % at 8.33 µM | ATG4B cleavage of LC3-PLA2, NBD-HPC fluorescence, 1 h; in the data active = inhibition above about 40%
NadD block: inhibitors of Staphylococcus aureus NadD | purified NadD enzyme, colorimetric absorbance read-out | inhibition, % at 20 µM | 0.78% of 360,000 active; in the data active = inhibition above about 26%
FAS-TE inh: FAS thioesterase (human) inhibition; AID 602261; recombinant FAS-TE, OMFH fluorogenic substrate, fluorescence endpoint; 0.67% of 360,000 active; inhibition, % at 15 µM;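 active = compounds whose normalised, plate-corrected inhibition of enzyme fluorescence in the single-dose primary screen is 50% or more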
Calb FLC: affects C. albicans growth with fluconazole | C. albicans CaCi-2 (fluconazole-resistant clinical isolate) + fluconazole, Alamar Blue growth, 48 h | growth inhibition, % (test concentration not listed) | 0.57% of 300,000 active;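 active = growth inhibition above about 58% in most replicates, limit read from the data, passing the limit was not always enough; inconclusive = exactly half the replicates above a set limit; inactive = most replicates below a set limit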;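 note: all wells also contain fluconazole at 8 µg/ml as a sub-toxic cotreatment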
Mot1-301 SUMO: blocks SUMOylation pathway, rescuing yeast Mot1-301 growth; S. cerevisiae Mot1-301 growth rescue, ATP luminescence, 38.5C; percent above DMSO median, 100 means doubled; 1% of 320,000 active; AID 2716; growth rescue, % at 18.8 µM;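 active = every valid replicate shows activation above 250% relative to neutral control wells; inactive = the rest, any valid replicate at or below 250%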
Yeast Mot1 SUMO: SUMO pathway inhibitors in yeast Mot1-301 growth; shares compounds with Mot1-301 SUMO; S. cerevisiae Mot1-301 galactose growth, ATP luminescence, 24 h; -100 = growth of slx-deleted rescue strain; growth activity, percent, % at 42 µM; 2,300 tested, under 10 active; AID 493004;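 active = Signal drops as the depositor expects, and the fitted half-maximal dose is no more than ten times the top valid tested dose; inconclusive = Poor fit, or a flat curve whose signal drops by 30% to 70%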;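 note: more negative values mean stronger growth rescue toward the control strain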
Large screens that a line does not name were inactive (follow-up assays come after a bar, where shown); ! = a repeat was not active. Shown are actives, neighbours in structure and some others; about 3.1% of the full set was active somewhere.

COc1cc(CN2CCC(Oc3cc(C(=O)NC4CC4)ccc3OC)CC2)cc(OC)c1	Mot1-301 SUMO 393 | Yeast Mot1 SUMO inactive
CC(C)C(NC(=O)c1ccccc1NC(=O)C(C)(C)C)C(=O)N1CCOCC1 (configuration not stated)	none (no result: Calb FLC)
CCCCC1=CC2=CC(=O)C(C)(OC(=O)CC)C(=O)C2=CN1CCc1ccc(Br)cc1 (configuration not stated)	Mot1-301 SUMO 526 | Yeast Mot1 SUMO inactive
COc1ccc(C2(C)NC(=O)N(CC(=O)Nc3ccc(C)cc3Br)C2=O)cc1OC (configuration not stated)	none
O=C1c2ccccc2C(c2nnnn2Cc2ccccc2)N1Cc1ccco1 (configuration not stated)	none (no result: ATG4B inh, Calb FLC, Mot1-301 SUMO)
O=C(NCCCn1ccnc1)c1ccc(Cl)cc1	Mot1-301 SUMO 574.2 | Yeast Mot1 SUMO inactive
COc1ccc(CCC(=O)NNC(=S)Nc2cccc(C(C)=O)c2)cc1	Mot1-301 SUMO active | Yeast Mot1 SUMO inactive
Cc1sc2ncnc(Nc3ccccc3)c2c1C	Mot1-301 SUMO 371 | Yeast Mot1 SUMO inactive
COc1ccccc1NC(=O)COC(=O)CC(C)(C)CC1=NS(=O)(=O)c2ccccc2N1	Mot1-301 SUMO 396 | Yeast Mot1 SUMO inactive
O=Cc1cccn1Cc1ccccc1[N+](=O)[O-]	none
COc1ccc(CCNC(=O)Cn2nnc(-c3ccc(N4CCOCC4)cc3)n2)cc1OC	Mot1-301 SUMO 710 | Yeast Mot1 SUMO inactive
CCCOc1ccc(N2C(=O)CC(N3CCC(C(=O)OCC)CC3)C2=O)cc1 (configuration not stated)	Mot1-301 SUMO 772 | Yeast Mot1 SUMO inactive
Cc1cc([N+](=O)[O-])nn1CC(=O)NNC(=S)Nc1ccc([N+](=O)[O-])cc1	Mot1-301 SUMO 671.8 | Yeast Mot1 SUMO inactive
Cc1cc(Cl)ccc1NC(=S)NCCC(c1ccccc1)c1ccccc1	none
CC1CC(C)CN(S(=O)(=O)CCNC(=O)c2ccc3c(c2)OCO3)C1 (configuration not stated)	none
C=CC[C@H](CC(=O)N[C@H](CO)Cc1ccccc1)C(=O)N[C@H](COC(=O)[C@@H](CC=C)CC(=O)OC(C)(C)C)Cc1c[nH]c2ccccc12	none (no result: Calb FLC)
O=S(=O)(Nc1cc(S(=O)(=O)N2CCOCC2)ccc1NCC1CCCO1)c1ccc(F)cc1 (configuration not stated)	none (no result: Calb FLC)
CCOc1ccc(NC(=O)CSc2nnc(-c3ccco3)n2C)cc1	none
CCCCCOC(=O)C1=C(C)N(C)C(=O)NC1c1cc(Br)c(O)c(OC)c1 (configuration not stated)	Mot1-301 SUMO 879 | Yeast Mot1 SUMO inactive
Cc1cccc(N(C(=O)c2csnn2)C(C(=O)NCc2ccccc2)c2ccc(C)o2)c1 (configuration not stated)	none
COc1ccc(-c2cc(C#N)nc(N3CCN(c4ccccc4)CC3)n2)cc1	Mot1-301 SUMO 425 | Yeast Mot1 SUMO inactive
O=S(=O)(c1cccs1)N1CCN(c2ccccn2)CC1	none
O=C(Nc1ccc(F)cc1)c1cccnn1	Mot1-301 SUMO 397 | Yeast Mot1 SUMO inactive
COc1ccc(-n2nc(C(=O)NCC(=O)N3CC(C)CC(C)C3)c3ccccc3c2=O)c(OC)c1 (configuration not stated)	none
CCOc1ccccc1C(=O)NCc1ccc2c(c1)OCO2	Mot1-301 SUMO 878.8 | Yeast Mot1 SUMO inactive
CCc1noc(C)c1C(=O)Nc1nc(-c2ccc(F)cc2)c(C)s1	Mot1-301 SUMO 634 | Yeast Mot1 SUMO inactive
CCc1ccc2[nH]c(=O)c(C(c3nnnn3Cc3ccccc3)N3CCOCC3)cc2c1 (configuration not stated)	Mot1-301 SUMO 478 | Yeast Mot1 SUMO inactive
COc1ccc(CNc2ncc(-c3ccc(Cl)cc3)n2C)c(OC)c1OC	none
O=C(Nc1cccnc1Cl)c1cc2ccccc2o1	Mot1-301 SUMO 567 | Yeast Mot1 SUMO inactive
CCOC1=C2[C@H](c3ccc(C)cc3)N(S(=O)(=O)c3ccc(C)cc3)C[C@H]2n2c(=O)n(-c3ccccc3)c(=O)n2C1	none (no result: ATG4B inh, Calb FLC, Mot1-301 SUMO)
CCN(CC)CCNc1ncnc2c1[nH]c1ccc(OC)cc12	Mot1-301 SUMO active (no result: ATG4B inh, NadD block, FAS-TE inh) | Yeast Mot1 SUMO inactive
CN(C)CC/C=C1\c2ccccc2Sc2ccc(Cl)cc21	Mot1-301 SUMO 497! | Yeast Mot1 SUMO inactive
CC(=O)Nc1cccc(-c2cc(C)c3cc4c(cc3n2)OCO4)c1	none (no result: Mot1-301 SUMO)
CN1c2ccccc2-c2nc3ccccc3n2C1c1ccncc1 (configuration not stated)	Mot1-301 SUMO 635 | Yeast Mot1 SUMO inactive
COc1ccc(N2CCN(C(=O)C3CCCN(S(=O)(=O)c4ccc5c(c4)oc(=O)n5C)C3)CC2)cc1 (configuration not stated)	Mot1-301 SUMO 450 | Yeast Mot1 SUMO inactive
CCOC(=O)c1ccc(NC(=O)CN(C)S(=O)(=O)c2ccc(Br)s2)cc1	none
O=C(Nc1ccc2ccccc2c1)N1CCCN(CCOc2ccccc2)CC1	Mot1-301 SUMO 425 | Yeast Mot1 SUMO inactive

Bioassay records: PubChem BioAssay, several laboratories
